# From PubChem BioAssay
# Calls of active or inactive are those of the source.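 How the source made its calls, unless noted: active means NADPH fluorescence slope more negative than the mean of all samples by about 3 SD, 99.7% confidence; inactive means the rest.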
# Columns and labels:
# [1] = inhibitors of TNFa-induced NFkB p65 translocation, primary screen, imaging, HUVEC, MLSMR starter and 10KST1 sets (AID 438;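 active means inhibition above 20% together with a positive visual image hit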;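 further: compound added about 3h40 before a 20 min TNFalpha stimulation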;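 on inhibition: signal is the nuclear over cytoplasmic p65 intensity ratio per well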); details: HUVEC TNFa-induced p65 nuclear translocation; cell count: measured here: nuclei count (cytotoxicity indicator), at 2.08 µM; inhibition: at 2 µM, stronger effect = higher value, 0% TNFa-plus-vehicle, 100% no-TNFa wells
# [2] = reduction of polyQ htt aggregates in cells – imaging, exon1htt(103Q)mCFP cells, high-content imaging, primary screen (AID 483;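 active means visual image review flags a hit and inhibition of aggregation exceeds 20%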;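 further: compound exposure lasted 3 days before fixation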;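 on nuclei count: percent of the per-plate median nuclei count of sample wells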); details: exon1htt(103Q)mCFP cell line, aggregate imaging, at 2 µM; inhibition of aggregation: stronger effect = higher value; nuclei count: measured here: cell count, toxicity
# [3] = endothelial E-selectin expression blockers – imaging, HUVEC, immunofluorescence, MLSMR starter and 10KST1 sets, primary screen (AID 487;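 active means visually confirmed hit in the image check and inhibition above 20%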;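 on inhibition: signal is fraction of cell area covered by stained E-selectin grains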;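 on nuclei count: 100% = median nuclei count of all wells on the same plate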); details: HUVEC TNFalpha-induced E-selectin immunofluorescence imaging, at 2 µM; inhibition: stronger effect = higher value; nuclei count: measured here: cell number, toxicity
# [4] = target: Voltage-gated potassium channel subunit beta-2 (Rattus norvegicus) (UniProt P62483); assay: inhibitors of rat Kvbeta2 reductase activity – biochemical, NADPH fluorescence, primary screen (AID 622;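 active means fluorescence slope higher than the sample average by over 3 SD, cut at about -0.22 in these data, passing the limit was not always enough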;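 further: slope of raw intensity against log time taken from 70 to 1610 s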); details: recombinant KvBeta, 4-cyanobenzaldehyde reduction, at 10 µM, stronger effect = higher value
# Sequence of Voltage-gated potassium channel subunit beta-2 (Rattus norvegicus) (P62483 whole entry, looked up): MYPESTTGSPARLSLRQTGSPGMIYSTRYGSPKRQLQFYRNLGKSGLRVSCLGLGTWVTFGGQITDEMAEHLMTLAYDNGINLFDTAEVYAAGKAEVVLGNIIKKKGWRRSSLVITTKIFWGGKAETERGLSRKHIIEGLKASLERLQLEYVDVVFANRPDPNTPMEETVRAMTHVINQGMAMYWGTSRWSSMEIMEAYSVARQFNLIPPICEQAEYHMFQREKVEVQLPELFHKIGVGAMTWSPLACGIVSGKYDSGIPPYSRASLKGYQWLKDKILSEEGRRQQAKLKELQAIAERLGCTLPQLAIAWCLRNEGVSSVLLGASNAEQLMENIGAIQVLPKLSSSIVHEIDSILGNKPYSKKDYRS
# [5] = target: Voltage-gated potassium channel subunit beta-2 (Rattus norvegicus) (UniProt P62483); assay: enhancers of rat Kvbeta2 NADPH turnover – biochemical, NADPH fluorescence, primary screen (AID 623); details: Recombinant KvBeta, NADPH fluorescence decrease slope, 10 min; at 10 µM; stronger effect = lower value;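 further: fluorescence intensity change per second fitted from 20 to 320 s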
# [6] = target: Alpha-2C adrenergic receptor (Homo sapiens) (UniProt P18825); assay: compounds altering alpha2C-coupled GIRK flux – cell-based, HEK293 alpha2C/GIRK1/2, thallium flux, primary screen (AID 624;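 active means fluorescence slope after compound addition differing from the mean of all screened samples at 99.7% confidence, in either direction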;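 further: slope of fluorescence ratio to pre-addition baseline per second over 15 to 24 s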); details: thallium flux BTC fluorescence, at 10 µM, actives lie on both sides
# Sequence of Alpha-2C adrenergic receptor (Homo sapiens) (P18825 whole entry, looked up): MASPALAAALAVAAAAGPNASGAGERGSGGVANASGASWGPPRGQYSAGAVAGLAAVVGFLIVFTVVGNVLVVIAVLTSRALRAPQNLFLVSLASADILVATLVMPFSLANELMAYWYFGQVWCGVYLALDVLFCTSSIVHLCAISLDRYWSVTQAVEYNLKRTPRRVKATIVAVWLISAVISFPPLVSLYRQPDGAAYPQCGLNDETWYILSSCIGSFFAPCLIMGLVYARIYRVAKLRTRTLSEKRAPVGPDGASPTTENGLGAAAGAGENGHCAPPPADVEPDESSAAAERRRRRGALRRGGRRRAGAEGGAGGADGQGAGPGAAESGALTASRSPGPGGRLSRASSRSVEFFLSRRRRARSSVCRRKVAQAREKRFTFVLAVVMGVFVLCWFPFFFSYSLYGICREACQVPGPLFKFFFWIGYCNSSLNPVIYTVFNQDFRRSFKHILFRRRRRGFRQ
# [7] = blockers of RIG-like receptor reporter activation – cell-based, Sendai virus stimulus, luciferase, 10K MLSCN set, TLR/RLR signaling modifier project, primary screen (AID 602276;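 active means inhibition at or above 50% at 10 µM; inactive means inhibition below 50%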;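 further: firefly luciferase from ISG56 promoter only with Renilla not read in this screen; 0% = Sendai virus plus DMSO and 100% = medium plus DMSO without virus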); details: HEK293 RL24 IRF3 luciferase reporter, at 10 µM, stronger effect = higher value
# [8] = TLR3 IRF3 reporter activation blockers – cell-based, poly I:C stimulus, luciferase, 10K MLSCN set, primary screen (AID 602277;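 active means inhibition of the reporter signal at or above 50%; inactive means inhibition below 50%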); details: HEK293-TLR3 RL24 IRF3 luciferase reporter, at 10 µM, stronger effect = higher value
Compound,cell count [1],inhibition [1],inhibition of aggregation [2],nuclei count [2],inhibition [3],nuclei count [3],fluorescence slope [4],NADPH fluorescence slope [5],slope [6],inhibition [7],inhibition [8]
CS(=O)(=O)N(Cc1ccccc1)c1ccc(C(=O)N2CCOCC2)cc1,297,11.6% (inactive),23% (inactive),91.2%,41.9% (inactive),96.9%,-0.516 (inactive),-1.2e-05 (inactive),0.00702 (inactive),-11.4% (inactive),0.146% (inactive)
CC(C)COC(=O)N(C)c1ccc(C(O)(C(F)(F)F)C(F)(F)F)cc1,744,-12.4% (inactive),-7.8% (inactive),116%,-56.8% (inactive),112%,-0.618 (inactive),-4.8e-06 (inactive),0.00749 (inactive),-9.85% (inactive),-5.85% (inactive)
CCOc1ccc(NC(=O)CN(C)CC(=O)NC2CCCc3ccccc32)cc1OCC (stereo not drawn),451,14.9% (inactive),-6.5% (inactive),110%,10.8% (inactive),100%,-0.288 (inactive),-1.1e-05 (inactive),0.00604 (inactive),8.91% (inactive),26.6% (inactive)
O=C1N2c3ccccc3CCc3cccc(c32)C1(O)C(F)(F)F (stereo not drawn),747,4.7% (inactive),0.2% (inactive),82.6%,-28% (inactive),86.8%,-0.641 (inactive),1.4e-06 (inactive),0.00675 (inactive),17.9% (inactive),12.7% (inactive)
Cc1cc(NS(=O)(=O)c2ccc(NC(=O)COc3ccccc3C(C)C)cc2)no1,579,-12.7% (inactive),17.6% (inactive),72.3%,-2.6% (inactive),116%,-0.555 (inactive),-3.3e-05 (inactive),0.00559 (inactive),14.6% (inactive),39.1% (inactive)
O=C(COC(=O)C1CC1)c1c[nH]c2ccccc12,468,4.3% (inactive),3% (inactive),114%,-24.9% (inactive),103%,-0.587 (inactive),-2.6e-05 (inactive),0.00646 (inactive),-49.1% (inactive),-96.8% (inactive)
CC(=O)c1cc(Cl)ccc1OC(=O)c1ccco1,475,0.5% (inactive),-8.1% (inactive),106%,-48.1% (inactive),124%,-0.475 (inactive),-9e-05 (inactive),0.00476 (inactive),18.4% (inactive),21% (inactive)
CSc1ccccc1NC(=O)c1cnc2n(c1=O)CCS2,695,-9.6% (inactive),-2.5% (inactive),111%,-2.6% (inactive),112%,-0.401 (inactive),1e-05 (inactive),0.00535 (inactive),5.22% (inactive),-12.4% (inactive)
CN1CCN(CC#CCC(O)(c2ccccc2)C2CCCC2)CC1 (stereo not drawn),415,2.2% (inactive),-1.8% (inactive),99.7%,-21.3% (inactive),118%,-0.428 (inactive),-4.8e-05 (inactive),0.00551 (inactive),7.06% (inactive),4.71% (inactive)
COc1ccc(OC)c(S(=O)(=O)NCCC2=CCCCC2)c1,677,-3.6% (inactive),-18.8% (inactive),91.5%,16.5% (inactive),95%,-0.486 (inactive),-4.4e-05 (inactive),0.00446 (inactive),-1.71% (inactive),24.3% (inactive)
O=C1c2ccccc2S(=O)(=O)N1CC(O)Cn1c2ccccc2c2ccccc21 (stereo not drawn),397,1% (inactive),8.8% (inactive),105%,-121% (inactive),118%,-0.421 (inactive),-4.3e-05 (inactive),0.00434 (inactive),5.13% (inactive),30.2% (inactive)
CN1CCc2nc(SCCOc3ccccc3)c(C#N)cc2C1,319,-4% (inactive),0% (inactive),93.7%,-44.8% (inactive),114%,-0.346 (inactive),-9.3e-07 (inactive),0.00342 (inactive),-2.8% (inactive),2.79% (inactive)
CCOc1ccc(-c2nnn(CCC(=O)O)n2)cc1OC,429,6.5% (inactive),15.2% (inactive),64.5%,-108% (inactive),118%,-0.612 (inactive),1.3e-05 (inactive),0.00471 (inactive),18.1% (inactive),9.91% (inactive)
CCOC(=O)C(C)Sc1nnc(Cc2cc(=O)[nH]c(=O)[nH]2)n1-c1ccc(Cl)cc1 (stereo not drawn),817,-6.8% (inactive),4.6% (inactive),107%,-37.1% (inactive),99.1%,-0.615 (inactive),5.1e-06 (inactive),0.00534 (inactive),15.5% (inactive),12% (inactive)
COc1ccc(CN2C(=O)[C@@H]3C(c4ccc(F)cc4)=NO[C@@H]3C2=O)cc1,338,-10.5% (inactive),-8.2% (inactive),87.7%,-34.5% (inactive),113%,-0.302 (inactive),-5.3e-05 (inactive),0.00504 (inactive),13.4% (inactive),23.3% (inactive)
CCOc1ccc2[nH]c(=O)c(C(c3nnnn3Cc3ccco3)N3CCC(C)CC3)cc2c1 (stereo not drawn),218,0.8% (inactive),13.4% (inactive),97.1%,-65.3% (inactive),82.3%,-0.539 (inactive),-2.2e-05 (inactive),0.00417 (inactive),13% (inactive),20.5% (inactive)
CCOCCn1c(CN2CCN(CC)CC2)nc2c1c(=O)n(C)c(=O)n2C,638,2.9% (inactive),12.8% (inactive),92.7%,-15.7% (inactive),110%,-0.568 (inactive),-2.7e-05 (inactive),0.0075 (inactive),4.19% (inactive),33.7% (inactive)
COc1ccc(-c2ccc(-c3nnn(CC(C)=O)n3)cc2)cc1,277,-6.2% (inactive),-10.7% (inactive),111%,-65% (inactive),130%,-0.516 (inactive),-4.2e-05 (inactive),0.00693 (inactive),-41% (inactive),-130% (inactive)
O=C(CN(Cc1ccco1)C(=O)CNS(=O)(=O)c1ccc(F)cc1)NCCc1ccccc1,520,-2.1% (inactive),-2.1% (inactive),92.1%,-38.5% (inactive),112%,-0.481 (inactive),-2.9e-05 (inactive),0.00696 (inactive),-0.0533% (inactive),19.8% (inactive)
CC(C)c1nnc(NC(=O)C2CCCCC2)s1,571,-5.2% (inactive),22.8% (inactive),40.4%,20.2% (inactive),76.2%,-0.421 (inactive),-6.4e-05 (inactive),0.00517 (inactive),-16.4% (inactive),-54.8% (inactive)
CCc1ccc(CNCc2cccnc2)cc1,273,-1.6% (inactive),18% (inactive),101%,-19.3% (inactive),116%,-0.464 (inactive),-3e-05 (inactive),0.00429 (inactive),3.34% (inactive),18.6% (inactive)
c1ccc(CC2CCN(C(c3cccs3)c3nnnn3C3CCCC3)CC2)cc1 (stereo not drawn),743,-37.8% (inactive),7.1% (inactive),108%,-31.1% (inactive),99.9%,-0.558 (inactive),3.9e-05 (inactive),0.00517 (inactive),-0.349% (inactive),20.3% (inactive)
COc1ccc(C2CC(c3cccs3)n3nc(N)nc3N2)cc1 (stereo not drawn),619,-6.3% (inactive),7.8% (inactive),122%,-38.1% (inactive),118%,-0.533 (inactive),-1.5e-05 (inactive),0.00849 (inactive),-3.14% (inactive),-18.2% (inactive)
COc1cc2c(cc1OC)-c1cc(Nc3ccc4c(c3)OCCO4)nc(=O)n1CC2,649,-6.9% (inactive),0.9% (inactive),104%,5.7% (inactive),128%,-0.41 (inactive),-5.2e-06 (inactive),0.00445 (inactive),41.3% (inactive),44.1% (inactive)
Cc1ccc(NC(=O)CCN2CCc3ccccc3C2)cc1,820,-9.6% (inactive),-13.1% (inactive),86.9%,-44.8% (inactive),113%,-0.463 (inactive),-0.000317 (inactive),0.00467 (inactive),5.12% (inactive),24.7% (inactive)
CCc1ccccc1NC(=O)CCc1nc(-c2ccc(C)cc2)no1,415,-1% (inactive),-4% (inactive),103%,14.1% (inactive),86.3%,-0.299 (inactive),1.2e-05 (inactive),0.00374 (inactive),14.1% (inactive),47.2% (inactive)
CN(CCc1ccccn1)C(=O)CCNC(=O)Cn1cnc2ccccc2c1=O,202,-7.4% (inactive),-4.7% (inactive),99.5%,-6.6% (inactive),110%,-0.611 (inactive),1.1e-05 (inactive),0.00589 (inactive),13.8% (inactive),14.4% (inactive)
CCOC(=O)c1[nH]c(C)c(C(=O)N2CCN(C(=O)c3ccco3)CC2)c1C,780,-13.4% (inactive),2.2% (inactive),110%,-102% (inactive),101%,-0.5 (inactive),1.2e-05 (inactive),0.00532 (inactive),16.8% (inactive),18.7% (inactive)
